In the library only some 5.3% were active in any assay of this set; here they are far more common.
VACV Venus inh: inhibitors of vaccinia virus (Venus reporter). Vaccinia virus Venus reporter expression, fluorescence. Potency, µM (series often up to 36.5 µM), for inactives: at the highest dose activity change, negative = inhibition, usual class: inhibitors. AID 720580. 330,000 tested, 0.46% active; calls by dose curve; tested in A549 cells; note: nearly all actives have a fitted effect of over 30% in size
HCV inh: HCV inhibition; Huh7.5.1 HCVcc-Cre infection, luciferase reporter, 44 h; Potency, µM (titrated, usually from 41.8 µM), without a hit: top-dose activity change, negative = inhibition, most hits filed as inhibitors; 340,000 tested, 3.4% active; AID 651820; active = well fitted inhibition curve with a large enough effect; inconclusive = small, poorly fitted or top-dose-only effect, or another doubt; inactive = no such curve, though single readings can be large or run the other way
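Cells seeded at 1,000/well and cultured 4 h, then compounds added followed by HCVcc-Cre virus (~0.5 moi). After 44 h further culture, luciferase substrate was added, plates held 15 min at room temperature, and luminescence read for 15 sec.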
LASV entry inh: blocks Lassa virus binding to or entry into cells; 300,000 tested, 1.2% active; Lassa virus pseudotype entry inhibition, cell reporter; Potency, µM (top dose mostly 37.9 µM), without a hit: at the highest dose activity change, negative = inhibition, hits mostly inhibitors; calls by dose curve; tested in HEK293 cells; note: nearly all actives have a fitted effect of over 50% in size
FMDV inh: blocks foot and mouth disease virus; FMDV antiviral cell-based qHTS; Potency, µM (highest dose often 57.9 µM), inactives show at the highest dose activity change, negative = inhibition, usual class: inhibitors; 410,000 tested, 1.2% active; AID 1159524; calls by dose curve; tested in HEK293T cells; note: read-out not given here; nearly all actives have a fitted effect of over 45% in size
Vaccinia mCherry: inhibitors of vaccinia virus infection (mCherry reporter signal); 310,000 tested, 0.63% active; Potency, µM (titrated, usually from 36.5 µM), without a hit: at the top dose activity change, negative = inhibition, actives largely listed as inhibitors; AID 720579; Vaccinia virus mCherry reporter infection, fluorescence; calls by dose curve; tested in A549 cells; note: nearly all actives have a fitted effect of over 35% in size
Marburg entry inh: blocks Marburg virus binding to or entry into cells | Marburg virus pseudotyped entry inhibition, cell reporter | Potency, µM (series often up to 37.8 µM), for inactives: at the top dose activity change, negative = inhibition, usual class: inhibitors | 300,000 tested, 1.8% active; calls by dose curve; tested in HEK293 cells
Active calls of the source: *; i = inactive; ? = inconclusive; · = not tested or not shown; [ ] = dose if it differs, or a comment. % is set by controls: 0 for no effect and ±100 for the full control effect; potency is the fitted concentration of half-maximal effect.

SMILES	VACV Venus inh	HCV inh	LASV entry inh	FMDV inh	Vaccinia mCherry	Marburg entry inh
C=CC[n+]1c(-c2ccc(OC)cc2)csc1NNC(=O)Nc1ccccc1	-23%	11µM*	?	·	-25%	-50%
O=C(CSc1n[nH]c(-c2ccccn2)n1)Nc1ccc(Cl)cc1	-26%	5µM*	?	-16%	7.9µM*	?
COc1ccccc1NC(=O)/C(C#N)=C/c1c(C)nn(-c2ccc(F)cc2)c1Cl	·	12%	-13%	0%	·	1%
Cc1ccc(C)c(CN2CCc3nnc(CNC(=O)c4cc(C)oc4C)n3CC2)c1	-13%	·	·	-21%	-20%	·
COc1cc(OC)cc(-c2noc([C@H]3C[C@H](O)[C@@H](CO)O3)n2)c1	-10%	·	·	17%	24%	·
COc1ccc(/C=N/NC(=O)c2cccnc2)cc1COc1ccc([N+](=O)[O-])cc1	-27%	-10%	?	28µM*	-19%	?
CCOCCCNC(=S)N1CCN(c2nc(-c3ccccc3)cs2)CC1	·	10µM*	·	?	·	·
CC1=CC(C)CC(C)OC(=O)CC(c2ccc(O)cc2)NC(=O)C(Cc2c(Br)[nH]c3ccccc23)N(C)C(=O)C(C)NC(=O)C(C)C1 (centres undefined)	35µM*	?	0.4µM*	-27%	32µM*	0.32µM*
N#Cc1nc(-c2ccc(OCc3ccc(Cl)cc3)cc2)oc1N1CCCC1	1%	·	·	·	17%	·
CCN1CCN(C(=O)c2cc(NC(=O)COC)cc3nc(-c4ccncc4)n(C)c23)CC1	1%	·	·	-9%	-10%	·
C=CCN1C(=O)S/C(=C/c2ccc(Sc3nc4ccccc4[nH]3)o2)C1=O	-23%	?	20µM*	28µM*	?	?
COC(=O)c1ccc(NC(=O)CSc2nc3ccc(N4C(=O)C5C6C=CC(C6)C5C4=O)cc3s2)cc1 (centres undefined)	7.1µM*	11µM*	?	14µM*	?	?
CCCCOC(=O)Nc1ccc(N2CCOCC2)cc1	·	6%	12%	56%	·	?
Nc1nc(-c2ccccn2)nc(N)c1Cc1ccc(Cl)cc1Cl	-17%	3.5µM*	?	6%	?	?
CC(C)NCCCCOc1ccc(Br)cc1Cl	-15%	10µM*	·	-10%	-6%	·
COc1cccc(NC(=O)COc2ncnc3sc(C)c(C)c23)c1	-8%	0%	16%	-5%	·	-24%
CCC[n+]1c2ccccc2cc2ccccc21	-6%	?	?	?	?	?
CCc1sc(C(=O)Nc2ncccc2O)cc1C	-25%	-4%	?	-54%	-29%	6.3µM*
COc1ccc(NC(=O)c2sc(=O)n(Cc3ccccc3C#N)c2C)cc1OC	-15%	·	·	0%	6%	·
COc1cccc(CO[C@H]2C=C[C@@H](c3ccccc3)O[C@H]2CO)c1	·	·	·	·	·	-7%[14.2 µM]
COc1ccc2c(c1)[C@@]1(OCCC=C[C@@H]1C)C(=O)N2CC=C(C)CCC=C(C)C	·	·	·	·	·	-10%[14.2 µM]
Cc1[nH]c(-c2ccc(F)cc2)cc1C(=O)N1CCN(c2ccccc2F)CC1	?	?	?	-16%	?	1%
O=C(COc1ccc(Cl)cc1)Nc1nc(-c2ccncc2)cs1	-2%	13%	0%[46.1 µM]	3%	-12%	28%[46.1 µM]
Cc1ccc(NC(=O)N2CCCN(Cc3ccc(F)cc3)C2)cc1C	-23%	?	-17%	-22%	·	6.3µM*
COCC(=O)Nc1cc(C(=O)N2CC3CC4CC(C3)CC2C4)c2c(c1)nc(-c1ccncc1)n2C	-2%	·	·	-4%	-5%	·
CCC1CCCCN1S(=O)(=O)c1ccc(NC(=O)c2cccs2)cc1 (centres undefined)	-9%	?	5.2µM*	-19%	-13%	-2%
CCN(CC)c1ccc(/C=C/c2cc(Cl)nc3ccccc23)cc1	3%	·	·	·	-7%	·
Cc1cc(C)c(NC(=O)Cn2nnc(-c3nc(-c4ccccc4)no3)c2N)c(C)c1	3%	·	-4%[46.1 µM]	27%	-9%	·
Cc1cccc(OS(=O)(=O)NC(=O)OCC2CCCN3CCCCC23)c1 (centres undefined)	-11%	9%	0%	32µM*	-9%	-20%[46.1 µM]
Cn1c2ccccc2c2cc(/C=N/NC(=O)c3cc(O)ccc3O)ccc21	?	10µM*	?	20µM*	-1%	-8%
